Reference: PubChem BioAssay AID1347416 (National Center for Advancing Translational Sciences (NCATS), 2020)
Hit rate of the full screen: of about 4,100 compounds, about 1,600 (39%) were called active. Not shown: some 25% with an inconclusive outcome. The call rests on the fitted dose curve; in most records, active means well fitted inhibition curve with a large enough effect; inconclusive means small, poorly fitted or top-dose-only effect; inactive means no such curve, though single readings can be large or run the other way. Some of the results follow.

Assay: qHTS Validation assay for Inhibitors of Plasmodium falciparum Dd2 growth in vitro; further: nearly all actives have a fitted effect of over 70% in size
Conditions: P. falciparum Dd2 in RBCs, SYBR Green growth, 72 h; series mostly up to 28.7 µM; activity change, negative = inhibition: at the top concentration
Summary of the method: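 P. falciparum Dd2-infected red blood cells (2.5% hematocrit, 0.3% parasitemia) grown 72 h at 37 °C under 5% O2 with compounds in a titration, 29 uM to 0.5 nM final. Growth read as SYBR Green-1 fluorescence after ~16 h lysis; artesunate 300 nM as positive control.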
On the % scale 0 is the no-effect control and ±100 the full control effect; potency means the concentration at half of the fitted maximal effect.

| SMILES | activity change, negative = inhibition | Potency |
| --- | --- | --- |
| O=C(CCC1CCN(S(=O)(=O)c2ccccc2)CC1)NCc1ccc(F)cc1 | -28.6% (inactive) |  |
| CCOC(=O)c1ccc(Nc2nnc(C(C)(C)C)c(=O)[nH]2)cc1 |  | 13.3 µM (active) |
| CC1CCCN(Cc2c(O)ccc3c(=O)c(Oc4ccc(C(C)(C)C)cc4)c(C(F)(F)F)oc23)C1 (stereo unspecified) |  | 0.299 µM (active) |
| Cc1cccc(Cn2nnc3c(=O)[nH]c(C4CCCN(C(=O)c5ccc(C(C)(C)C)cc5)C4)nc32)c1 (stereo unspecified) |  | 2.66 µM (active) |
| Cc1ccc(C(=O)N2CCCN(c3cc(-c4ccc(Br)cc4)[nH]n3)CC2)cn1 | -1.03% (inactive) |  |
| O[C@H]1CC[C@@H](Cc2cc(COc3ccccc3)on2)O[C@@H]1CNCc1cccc(Cl)c1 |  | 2.11 µM (active) |
| COCCN1C(=O)CCc2cc(NC(=O)c3ccc4c(c3)OCO4)ccc21 | -9.58% (inactive) |  |
| CCOC(=O)c1[nH]c(C)c(CCC(=O)N2CCN(c3cc(C)ccc3C)CC2)c1C |  | 1.33 µM (active) |
| O=C(N[C@H]1CCN2C(=O)c3ccccc3NC(=O)[C@@H]2C1)c1cccs1 | 27.3% [at 43.1 µM] (inactive) |  |
| O=C(c1ccccc1F)N1CCCC2(C1)C(=NC1CCCC1)NC(=O)N2c1cc(F)cc(F)c1 (stereo unspecified) | 9.15% (inactive) |  |
| CCOc1cccc(CN2C[C@@H]3C(=O)N(CCN4CCc5ccccc5C4)C(=O)[C@@H]3C2)c1 | -2.17% (inactive) |  |
| COc1ccc(-n2nc(C(=O)NCC(=O)N3CCN(c4ccccc4OC)CC3)c3ccccc3c2=O)cc1OC |  | 6.68 µM (active) |
| Cc1nnc(-c2cc(Nc3cccc(N(C)C)c3)ccn2)n1Cc1ccccc1 | -11% [at 43.1 µM] (inactive) |  |
| Cc1nccn1C1(C(=O)O)CCN(Cc2ccc(-c3ccn[nH]3)o2)CC1 | 93.2% (inactive) |  |
| O=C(c1cc(C(F)(F)F)[nH]n1)N1CC[C@@H](c2ccc(F)cc2)[C@H](O)C1 | 10.1% (inactive) |  |
| Cc1nnc2n1CCC(N(C)S(=O)(=O)c1cn(C)cn1)CC2 (stereo unspecified) | 10.2% (inactive) |  |
| CC(=O)Nc1ccc(NC2=Nc3ccccc3N3C2=Nc2c(c(C)nn2-c2ccccc2)C3c2ccccc2)cc1 (stereo unspecified) |  | 6.68 µM (active) |
| O=C1CC(c2ccccc2)N(Cc2ccncc2)CCCN(C(=O)Nc2ccccc2F)CCN1 (stereo unspecified) |  | 1.68 µM (active) |
| COc1cccc(NC(=O)CCc2c(C)nc3c4cccnc4nn3c2C)c1 | 5.09% (inactive) |  |
| Cc1nc(-c2c3n(c(=O)n(Cc4ccc(OC(F)(F)F)cc4)c2=O)CCCCC3)no1 | -10.2% (inactive) |  |
| Cc1nc(NCc2ccccc2)[nH]c(=O)c1CCC(C)C | -0.527% (inactive) |  |
| Cc1nn(-c2ccccc2)nc1C(=O)Oc1cc(C(F)(F)F)nn1-c1ccccc1 | 11.3% (inactive) |  |
| O=C(O)c1ccc(S(=O)(=O)N(Cc2cccs2)CC2CCCO2)cc1 (stereo unspecified) | 0.601% (inactive) |  |
| COC(=O)c1cc(C(=O)c2ccc(Cl)cc2Cl)cn1C |  | 13.3 µM (active) |
| Cc1cnc(CC2CCCN(S(=O)(=O)c3ccccc3)C2)n1CC1CC1 (stereo unspecified) |  | 6.68 µM (active) |
| O=C1C=C(c2cccc(CO)c2)C[C@@H](c2ccc(Cl)cc2)C1 |  | 3.76 µM (active) |
